A selection: hits, their analogues and other compounds. The true share with any hit is near 3%.
TRAIL sens C8 = sensitizes caspase-8 expressing cells to TRAIL; NB7+C8 cells + TRAIL, ATPlite viability luminescence; inhibition (viability loss, TRAIL sensitization), % at 10 µM; 1% of 360,000 active; AID 624354;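 active means compounds causing at least 50% loss of cell viability in the single-dose screen, relative to plate controls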
PPC-1+TRAIL kill = PPC-1 cancer cell killing with TRAIL present. PPC-1 cells + TRAIL, ATPLite viability luminescence. cell killing (% activity), % at 4 µM or 5 µM. 0.41% of 220,000 active. AID 1443;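 active means cell killing above 50% in the first pass at 4 µM, then a duplicate retest at 5 µM averaging 50% or more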;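 further: plate controls were cells with TRAIL plus DMSO for no effect and medium-only wells lacking cells for full effect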
SENP8 block-1 = SENP8 protease inhibition; 1.2% of 330,000 active; inhibition, % at 10 µM; purified SENP8, Z-RLRGG-aminoluciferin cleavage, luminescence; Q96LD8; in the data active means inhibition above about 50%
SENP8 block-2 = inhibitors of human SENP8 protease. Q96LD8. recombinant SENP8, Nedd8 substrate fluorescence. inhibition, % at 20 µM. 0.64% of 360,000 active. AID 602440; in the data active means inhibition mostly above about 40%, no sharp cut-off; inactive means mostly below about 27%
SENP6 inh = SENP6 protease inhibition. Q9GZR1. Recombinant SENP6 catalytic domain, aminoluciferin luminescence. inhibition, % at 10 µM. 1.8% of 330,000 active. AID 2599;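 active means inhibition above about 50% at the single tested dose, limit read from the data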;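 further: plate controls were DMSO wells with enzyme for no effect and DMSO wells lacking enzyme for full effect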
SENP7 inh = SENP7 protease inhibition. recombinant SENP7, Z-RLRGG-aminoluciferin luminescence, 40 min. Q9BQF6. 1.5% of 330,000 active. inhibition, % at 5 µM;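 active means inhibition above about 50% at the single test dose, limit read from the data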;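 further: plate controls were DMSO with enzyme for no effect and no enzyme buffer wells for full effect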
Target sequence (Q9BQF6 706-1050 limits assumed): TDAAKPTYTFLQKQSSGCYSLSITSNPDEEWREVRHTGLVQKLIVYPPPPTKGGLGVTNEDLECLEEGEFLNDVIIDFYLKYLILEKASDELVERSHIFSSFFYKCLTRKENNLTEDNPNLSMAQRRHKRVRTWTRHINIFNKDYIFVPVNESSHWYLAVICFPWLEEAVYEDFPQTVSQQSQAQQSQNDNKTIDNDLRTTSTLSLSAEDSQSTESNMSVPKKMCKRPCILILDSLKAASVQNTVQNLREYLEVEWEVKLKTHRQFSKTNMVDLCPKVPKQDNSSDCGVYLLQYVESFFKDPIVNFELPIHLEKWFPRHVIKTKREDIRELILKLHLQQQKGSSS
SENP8 confirm = human SENP8 inhibition, confirmed; inhibition, % at 12.5 µM; 40% of 6,200 active; shares compounds with SENP7 inh; AID 488912; Recombinant SENP8, Z-RLRGG-aminoluciferin luminescence, 60 min;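 active means mean inhibition across replicates above about 50%, limit read from the data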
SENP6 conf = confirmation of human SENP6 protease inhibitors | shares compounds with SENP7 inh | recombinant SENP6, Z-RLRGG-aminoluciferin luminescence | inhibition, % at 12.5 µM | 58% of 6,200 active
SENP7 confirm = confirmation of human SENP7 protease inhibitors | recombinant SENP7, Z-RLRGG-aminoluciferin luminescence, 40 min | inhibition, % at 12.5 µM | 69% of 6,200 active | shares compounds with SENP7 inh
Casp3 SENP sel = caspase-3 inhibition (SENP selectivity assay); shares compounds with SENP7 inh; purified caspase-3, Z-DEVD-aminoluciferin luminescence, 60 min; inhibition, % at 12.5 µM; 60% of 6,200 active; AID 488918;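 active means mean inhibition above about 50%, limit read from the data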;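 further: plate controls were enzyme with DMSO for no effect and wells without caspase-3 for full effect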
Target sequence (P42574 28-227 limits assumed): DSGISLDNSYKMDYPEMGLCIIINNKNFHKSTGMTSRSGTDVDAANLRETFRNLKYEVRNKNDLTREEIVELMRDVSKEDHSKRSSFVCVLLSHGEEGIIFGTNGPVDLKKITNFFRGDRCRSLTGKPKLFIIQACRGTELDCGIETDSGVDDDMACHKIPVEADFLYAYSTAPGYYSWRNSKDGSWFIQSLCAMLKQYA
Luc interf = counter-screen for SENP inhibitors: luminescence interference | 39% of 6,200 active | shares compounds with SENP7 inh | inhibition, % at 12.5 µM | Pre-incubated SENP8/Z-RLRGG-aminoluciferin, luciferase luminescence interference;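 active means mean inhibition above about 50% when retested at one dose, limit read from the data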;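 further: plate controls were DMSO wells with completed reaction for no effect and substrate without enzyme for full effect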
Active calls of the source: *; . = no result shown.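 How the source made its calls, unless noted: active means mean inhibition above about 50% in the one-dose retest (limit read from the data); inactive means the rest.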

SMILES	TRAIL sens C8	PPC-1+TRAIL kill	SENP8 block-1	SENP8 block-2	SENP6 inh	SENP7 inh	SENP8 confirm	SENP6 conf	SENP7 confirm	Casp3 SENP sel	Luc interf
O=C(NN/C(=N/S(=O)(=O)c1ccc(Cl)cc1)c1ccccc1)c1ccc(O)cc1	0.2	21.1	95.1*	-59.5	95.7*	97.2*	72.6*	62.6*	89.1*	87.4*	87.5*
Cc1c(NC(=O)c2cc(-c3ccccc3)nc3ccccc23)c(=O)n(-c2ccccc2)n1C	-0.7	.	-17.3	12.7	-8.8	0.8	.	.	.	.	.
CCC(CC)C(=O)N(C)c1c(C)nc2c(OCc3ccc(C#N)cc3)cccn12	-13.3	.	.	22.5	.	.	.	.	.	.	.
Cc1ccc(/C=N/c2sc3c(c2C#N)CCC3)s1	5.1	5.6	23.4	6.4	78.0*	84.5*	13.8	13.2	16.2	14.6	12.9
c1ccc(-c2cnc(-c3ccccn3)nn2)cc1	57.6*	.	41.0	16.0	61.3*	60.3*	45.4	44.2	82.0*	77.3*	53.8*
COc1ccccc1CCn1c(N)c(C#N)c2nc3ccccc3nc21	-14.2	0.3	22.5	-283.3	50.8*	24.5	-20.1	-5.9	-3.0	-6.4	-3.4
OC(c1cccnc1)c1nc(-c2cccc(F)c2)cs1 (configuration not stated)	-13.9	.	.	1.6	.	.	.	.	.	.	.
COc1cccc(C(=O)Nc2sc3c(c2C(=O)O)CCCC3)c1	-2.9	.	84.1*	-123.5	88.8*	21.7	35.8	74.3*	68.2*	78.8*	10.0
O=C(Nc1ccc2c(c1)CCC2)c1cccc(F)c1	17.6	29.6	76.5*	8.6	87.5*	92.0*	91.0*	91.2*	99.6*	87.9*	89.8*
Cc1cc(=O)oc2cc(OCCCC[n+]3ccccc3)ccc12	-2.3	7.0	-5.8	-346.6	-31.6	-5.9	.	.	.	.	.
COc1ccc(-c2csc(NC(=O)CSCc3c(C)noc3C)n2)c(OC)c1	2.2	.	-7.4	0.0	-6.8	8.0	.	.	.	.	.
Cc1ccnc(Nc2nc(-c3ccc(Cl)cc3)cs2)c1	10.9	.	-19.9	9.0	26.1	0.3	.	.	.	.	.
Cc1ccc(C(=O)Nc2scc(-c3ccccc3)c2C(=O)O)cc1	30.1	.	92.5*	-152.7	94.4*	70.0*	7.0	96.9*	101.9*	95.0*	95.1*
Cc1cccc(C(CC(=O)N2CCCCC2)c2ccccc2)c1O (configuration not stated)	-4.0	.	0.7	0.2	-20.5	14.1	.	.	.	.	.
O=C(O)/C=C(\Oc1ccccc1)C1(O)CCCCC1	-0.7	20.6	1.2	39.3	-11.6	-0.8	.	.	.	.	.
Cc1nn(-c2ccccc2)c(C)c1/C=N\NS(=O)(=O)c1ccc(Cl)cc1	9.3	12.7	-0.1	5.3	9.3	2.5	.	.	.	.	.
CC(=O)Oc1ccc(Cl)cc1CN(C(C)=O)C1CCCCC1	-17.4	.	.	-3.3	.	.	.	.	.	.	.
O=C(/C=C/Nc1ccc(F)cc1F)c1cccs1	93.2*	63.0*	97.0*	-138.5	96.3*	98.7*	-7.9	99.7*	103.5*	97.8*	26.8
CCc1ccc2oc(-c3cc(N)cc(C)c3O)nc2c1	20.7	7.8	74.6*	-110.1	78.7*	53.6*	35.2	50.1*	77.6*	58.4*	7.3
CC(=O)Oc1cccc(-c2nc3ccccc3c(=O)o2)c1	-5.2	13.9	-16.5	-7.6	-15.2	-20.6	.	.	.	.	.
Oc1ccc(Br)cc1C1Nc2ccccc2S1 (configuration not stated)	25.9	.	37.6	-291.1	35.2	79.4*	-21.4	-10.3	-4.1	8.6	-1.7
O=C(NOCc1ccccc1)c1ccccc1	12.3	.	-4.7	13.5	7.6	21.1	.	.	.	.	.
Cc1cc(C(=O)COC(=O)c2ccc(F)cc2F)c(C)n1C1CC1	2.3	.	49.6	11.8	63.6*	43.3	-1.3	-13.5	33.0	13.9	-3.1
Cc1ccc(S(N)(=O)=O)cc1NC(=O)c1ccc2c3c(cccc13)CC2	-13.8	.	-2.4	-6.6	-24.7	1.8	.	.	.	.	.
O=C(CN1CCCC1)N1c2ccccc2C=Cc2ccccc21	-2.5	-1.0	-0.6	-3.3	-0.8	-1.3	.	.	.	.	.
CCOC(=O)c1ccc(NCc2nc3ccccc3n2C)cc1	4.5	16.6	61.1*	8.7	46.4	79.1*	82.1*	83.2*	95.9*	86.2*	83.2*
COc1ccc(N=Nc2cc(C)ccc2O)cc1	48.4	14.7	95.7*	-10.6	8.8	98.7*	84.5*	97.4*	102.1*	91.9*	92.4*

Compound activity (PubChem)
